Source: the supplement of paper PMC10338343
± gives the standard deviation.

Tested on: MILI (PIWIL2) piRISC loaded with piRNA #1 (26 nt)
Assay: pre-steady-state target cleavage rate (min^-1); guide: piRNA #1 5'p-UGAGGUAGUAGGUUGUAUAGUAUCCA; MIWI and MILI are mouse PIWI proteins and EfPiwi is from a freshwater sponge; tags in brackets are library labels; higher = faster piRNA-guided slicing of the target
Conditions: auxiliary factor: 500 nM mouse GTSF1
How it was run: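 In HEPES–potassium acetate buffer at 33 °C, […] transcribed, DNA-blocked target RNA library was mixed with 1 nM active affinity-purified piRISC carrying one synthetic guide, with or without 500 nM GTSF1 partner protein, for 0–8 or 0–960 min. Uncleaved targets were sequenced and normalised to depth and to weakly complementary targets; three trials were pooled and k3 was capped at 0.0001 min^-1. The pre-steady-state cleavage rate followed from a burst-and-steady-state fit.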
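Further: 1 nM active piRISC with 0.1 nM target library at 33 °C single turnover.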

Sequence: GGAGACCUAUGAUAUGUUGCUACAACCUGA
- pre-steady-state target cleavage rate: < 0.0001

Sequence: GGAGACCUUAAUAUACAACCUACUACCUCA
- pre-steady-state target cleavage rate: 0.0318 ± 0.0064

Sequence: GGAGACCUAUGAUAACAACCUACACCUCA
- pre-steady-state target cleavage rate: < 0.0001

Sequence: GGAGACCUUACUAUACAAACUACUACCUCA
- pre-steady-state target cleavage rate: 0.204 ± 0.014

Sequence: GGAGACCUAUGAUAUGAAGGAACUACCUCA
- pre-steady-state target cleavage rate: < 0.0001

Sequence: GGAGACCUUACUUUACAACGUACUACCUCA
- pre-steady-state target cleavage rate: 0.0199 ± 0.0047

Sequence: GGAGACGAUACUAAUGAACCUACUACCUCA
- pre-steady-state target cleavage rate: 0.0821 ± 0.011

Sequence: GGAGACCUAUGUAUACAACCCACUACCUCA
- pre-steady-state target cleavage rate: 0.0101 ± 0.0034

Sequence: GGAGACCUUACUUUACAACCUACUACCUGA
- pre-steady-state target cleavage rate: 0.0835 ± 0.014

Sequence: GGAGAGCAUACUAUAGAACCUACUACCUCA
- pre-steady-state target cleavage rate: 0.142 ± 0.012

Sequence: GGAGACCUAUCUAUACAACCUACUACCCUCA
- pre-steady-state target cleavage rate: 0.132 ± 0.015

Sequence: GGAGACCUAUGAUAUCAACCUAGUACCUGA
- pre-steady-state target cleavage rate: < 0.0001

Sequence: GGAGACCUAACUAUACAUCGUACUACCUCA
- pre-steady-state target cleavage rate: 0.0246 ± 0.0074

Sequence: GGAGACCUAUGUAUACGACCUACUACCUCA
- pre-steady-state target cleavage rate: 0.0178 ± 0.0033

Sequence: GGAGACGAUACAAUACAAGCUACUACCUCA
- pre-steady-state target cleavage rate: 0.236 ± 0.017

Sequence: GGAGACCAUAGUAUACAACCAACUACCUCA
- pre-steady-state target cleavage rate: 0.00718 ± 0.0021

Sequence: GGAGAGGAUACUAUACAUCCUACAACCUCA
- pre-steady-state target cleavage rate: 0.125 ± 0.024

Sequence: GGAGACCUAUGAAAACAACCUACUACCUCA
- pre-steady-state target cleavage rate: 0.0037 ± 0.0033

Sequence: GGAGACCUAUGUAUUCAACCUACAACCUCA
- pre-steady-state target cleavage rate: 0.0352 ± 0.0064

Sequence: GGAGAGGAUUCUAAACAACCUACUACCUCA
- pre-steady-state target cleavage rate: 0.149 ± 0.01

Sequence: GGAGACCUAUGAAUACAACCUACUACCUA
- pre-steady-state target cleavage rate: 0.00429 ± 0.0026

Sequence: GGAGACCAUACUAAACAACCUACUACCACA
- pre-steady-state target cleavage rate: 0.233 ± 0.026

Sequence: GGAGACCUAUGUAUAACAACCUACUACCUCA
- pre-steady-state target cleavage rate: 0.0151 ± 0.0041

Sequence: GGAGACCUAUGUAUACAACGUAGUACCUCA
- pre-steady-state target cleavage rate: 0.0032 ± 0.0023
